# PubChem BioAssay AID504558 (Broad Institute, 2011)
# Among all 350,000 compounds or so, about 2,400 (0.69%) were called active. No stated cut-off is given here; in the data, active means inhibition above about 41%; inconclusive means no clear call, values can overlap the other calls; inactive means below that. Shown is part of a subset that was picked to be rich in actives.
# Experiment: EBV LMP1-driven NF-kappaB luciferase reporter inhibitors, primary screen, cell-based, luminescence, single point (AID 504558);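 further: 0% = neutral control wells and 100% = reference inhibitor control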
# Conditions: LMP1-induced NF-kappaB luciferase reporter cells, at 12.5 µM, hits give high values
row,Structure (SMILES),inhibition
1,C=CCOc1ccccc1CNn1c(C)n[nH]c1=S,-1.28% (inactive)
2,Cc1ccccc1NC(=O)Cc1nc(COC(=O)CNC(=O)c2ccc(Cl)cc2Cl)cs1,-5.79% (inactive)
3,Oc1ccc(N2CCN(C(=S)NCc3ccccc3)CC2)cc1,50.7% (active)
4,CCCNC(=O)C1CC(=O)N(c2ccc(OCc3ccccc3)cc2)C1 (configuration not stated),-15.7% (inactive)
5,CCN(CC)C(=O)N(CC)Cc1ccccc1,2.28% (inactive)
6,CCn1cc(C(=O)N2CCN(Cc3ccc4c(c3)OCO4)CC2)c2cc(OC)c(OC)cc2c1=O,-0.487% (inactive)
7,CCCCN1C(=O)C(CC(=O)NC(c2ccccc2)c2ccccc2)CC(C(=O)N2CCOCC2)=C1C (configuration not stated),-3.52% (inactive)
8,C[C@H]1CN([C@@H](C)CO)C(=O)c2cc(Br)cnc2O[C@H]1CN(C)S(=O)(=O)c1cccs1,-1.05% (inactive)
9,COc1cccc(/C=C/C(=O)Nc2ccc3c(c2)OCCO3)c1,58.7% (active)
10,CCN(CC)C(=O)C(C)N1c2cccc3cccc(c23)S1(=O)=O (configuration not stated),11.1% (inactive)
11,O=C(CSc1ncnc2sccc12)NC1CCS(=O)(=O)C1 (configuration not stated),5.19% (inactive)
12,CC(=NNC(=S)N1CCCCCC1)c1ccccn1,91.7% (active)
13,O=C(CSc1c2c(nc3ccc(Cl)cc13)CCCC2)NCc1ccco1,19.1% (inactive)
14,CCOc1cc(/C=N/NC(=O)c2c(C)nc3ccc(Cl)cn23)ccc1O,-8.3% (inactive)
15,COc1cccc(NC(=O)Nc2ccc(F)cc2)c1,-3.33% (inactive)
16,Cc1ccccc1NC(=O)Cc1nc(COC(=O)C(C)(C)Oc2ccc(Cl)cc2)cs1,-2.11% (inactive)
17,CCN(CC)CCN(C(=O)c1ccc2c(c1)CCCC2)c1nc2c(OC)cccc2s1,9.68% (inactive)
18,Cc1ccsc1C(=O)OCC(=O)c1cc(C)n(CC2CCCO2)c1C (configuration not stated),63.2% (active)
19,CC(=O)N1CCCc2cc(S(=O)(=O)CCC(=O)N3CCN(c4ccccc4)CC3)ccc21,-0.617% (inactive)

row,Structure (SMILES),inhibition
1,COc1ccc(C(=O)NC2=NCCS2)c(OC)c1,14.4% (inactive)
2,CC1c2nc3ccccc3n2C(CC(=O)NCCCN2CCOCC2)C(=O)N1Cc1ccccc1 (configuration not stated),0.985% (inactive)
3,CCCCCCN1C[C@@H](O)[C@H](n2cc(COC(=O)c3ccccc3)nn2)C[C@@H]1c1ccc(Cl)cc1,1.86% (inactive)
4,Cc1cccc(N(C(=O)Cn2nnc(-c3ccc(C)o3)n2)C(C(=O)NC2CCCC2)c2ccncc2)c1 (configuration not stated),9.95% (inactive)
5,O=C(c1ccccc1)N1CCN(c2cc(-c3ccccc3)nc3cc(-c4cccc(Cl)c4)nn23)CC1,-2.14% (inactive)
6,CCN(CC)c1ccc(/C=N/NC(=O)c2cnccn2)c(O)c1,66.9% (active)
7,C[C@H](CO)N1C[C@H](C)[C@H](CN(C)C(=O)Nc2ccc3c(c2)OCO3)Oc2ncc(Br)cc2C1=O,-7.49% (inactive)
8,COc1ccc(NC(=O)N2CCCC2C(=O)NCc2ccccc2Cl)cc1 (configuration not stated),86.6% (active)
9,Cc1csc(SCC(=O)Nc2ccc(C)c(S(=O)(=O)N(C)C)c2)n1,-5.08% (inactive)
10,COc1ccc(-c2c(C#N)cnc(C)c2C)c(O)c1OC,-4.81% (inactive)
11,C[C@@H]1CN([C@H](C)CO)C(=O)c2cc(Br)cnc2O[C@@H]1CN(C)Cc1cncnc1,-0.147% (inactive)
12,CC(CN1CCOCC1)OC(=O)c1ccc(Cl)cc1Cl (configuration not stated),-3.67% (inactive)
13,C/C(=N\NC(=O)c1ccccc1F)c1ccccn1,48.6% (active)
14,COc1ccc(C(=O)Nc2cccc(/C=C(/CCC(=O)O)c3nc4ccccc4s3)c2)cc1,-6.71% (inactive)
15,O[C@H]1C[C@H](c2ccc(Cl)cc2)N(Cc2cccs2)C[C@@H]1n1cc(C2CC2)nn1,1.65% (inactive)
16,Cc1ccc(/C=N/NC(=O)C2=NNC(c3ccccc3)(c3ccccc3)C2)c(O)c1,61.6% (active)
17,COc1cc2ccccc2cc1C(=O)N1CCOCC1,25.1% (inactive)
18,O=C1/C(=C\c2ccc([N+](=O)[O-])cc2)CS(=O)(=O)C/C1=C/c1ccc([N+](=O)[O-])cc1,92.5% (active)
19,C[C@@H]1CN([C@@H](C)CO)C(=O)c2cc(NS(C)(=O)=O)ccc2O[C@@H](C)CCCCO[C@H]1CN(C)C(=O)Nc1ccc2c(c1)OCO2,-2.68% (inactive)

row,Structure (SMILES),inhibition
1,CC1CCN(C(=O)CSc2nnc(-c3ccco3)n2N)CC1,-6.21% (inactive)
2,CCN(Cc1ccncc1)C(=O)CCc1ccccc1,78.9% (active)
3,Cc1cc(Nc2ccc(C)c(C)c2)n2ncnc2n1,8.05% (inactive)
4,O=C1[C@H]2[C@@H](c3ccc(C(F)(F)F)cc3)N[C@]3(CCCN(Cc4ccc(Br)cc4)C3=O)[C@H]2C(=O)N1Cc1ccccc1,-24.7% (inactive)
5,C[C@H]1CN([C@@H](C)CO)S(=O)(=O)c2ccc(-c3cccc(F)c3)cc2O[C@@H]1CN(C)C,-3.16% (inactive)
6,Cc1cc(C)c2cc(C#N)c(N3CCNCC3)nc2c1,-5.81% (inactive)
7,CCOC(=O)c1c(C)[nH]c2c1-c1ccccc1C(=O)C2=O,92.7% (active)
8,CCOc1ccc(S(=O)(=O)NCCC(=O)NNC(=O)c2ccc(F)cc2)cc1,-8.7% (inactive)
9,CCN1CCCC1CNC(=O)c1ccc2c(c1)NC(=O)/C(=C\c1ccccc1F)S2 (configuration not stated),-8.19% (inactive)
10,Cc1ccc2cccc([N+](=O)[O-])c2n1,7.19% (inactive)
11,COc1ccc(OC)c(/C=C/C(=O)OCC(=O)Nc2ccc3c(c2)OCCO3)c1,0.837% (inactive)
12,Cc1ccccc1C1=N/C(=C/c2cccnc2)C(=O)O1,3.85% (inactive)
13,COc1ccc(-c2nnc(NC(=O)CS(=O)(=O)c3ccc(Cl)cc3)o2)c(OC)c1,-10.8% (inactive)
14,COc1ccc(NC(=O)C(NC(C)=O)C(=O)NCc2ccccc2Cl)cc1 (configuration not stated),-2.84% (inactive)
15,c1c2c(cc3sc(N4CCCCC4)nc13)OCCO2,58% (active)
16,CC1CC(NC(=S)N(C)C)CC(C)(C)C1 (configuration not stated),-2.42% (inactive)
17,N#Cc1ccc(OCC(=O)Nc2nc(-c3ccccn3)cs2)cc1,23.6% (inactive)
18,C[C@@H]1CN([C@@H](C)CO)S(=O)(=O)c2ccc(C#Cc3cccc(F)c3)cc2O[C@H]1CN(C)S(=O)(=O)c1cn(C)cn1,5.98% (inactive)
19,O=C(O)C1=C(C(=O)O)C2CCC1C2,-22.4% (inactive)
